Measurements from PubChem BioAssay AID1159580 (chemical genetic matrix, 2015).
Hit rate of the full screen: of about 5,500 compounds, about 2,000 (36%) were called active. Inconclusive results (about 18%) are left out. Cut-off read from the data, not from the text of the source: active = normalized growth mostly below about 0.91 (no sharp cut-off); inconclusive = no clear call, values can overlap the other calls; inactive = mostly above about 0.92. The list shows a part of the results.

Test: chemical genetic growth profiling, strain panel (AID 1159580);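 note: tested at 20 µM; growth read once vehicle control cultures reached saturation at 30 °C; 1 = growth at the plate median or of vehicle wells; lower values mean less growth of the strain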
Details: S. cerevisiae deletion strains, growth OD
[1] = locus YHR030C, strain SLT2, stronger effect = lower value
[2] = locus YJL095W, strain BCK1, stronger effect = lower value

Measured: normalized growth

Cc1c(O)cc(O)c2c(=O)c(-c3ccc(O)cc3)coc12
inactive: locus YBR021W, strain FUR4, stronger effect = lower value 1.01 | locus YBR229C, strain ROT2, stronger effect = lower value 1 | locus YCL029C, strain bik1, stronger effect = lower value 1.02 | locus YDL035C, strain GPR1, stronger effect = lower value 1.01 | locus YDL074C, strain BRE1, stronger effect = lower value 1.01 | locus YDL101C, strain DUN1, stronger effect = lower value 1.01 | locus YDL185W, strain tfp1, stronger effect = lower value 1.01 | locus YDL192W, strain arf1, stronger effect = lower value 1.02 | locus YDR101C, strain arx1, stronger effect = lower value 1 | locus YDR150W, strain NUM1, stronger effect = lower value 0.997 | locus YDR162C, strain NBP2, stronger effect = lower value 1 | locus YDR318W, strain mcm21, stronger effect = lower value 1 | locus YDR388W, stronger effect = lower value 1.01 | locus YDR502C, strain sam2, stronger effect = lower value 1.01 | locus YEL061C, strain CIN8, stronger effect = lower value 0.993 | locus YER110C, stronger effect = lower value 1.02 | locus YER155C, strain BEM2, stronger effect = lower value 1.01 | locus YER167W, strain BCK2, stronger effect = lower value 1 | locus YGL078C, strain dbp3, stronger effect = lower value 1.01 | locus YGL086W, strain mad1, stronger effect = lower value 1.02 | locus YGL248W, strain PDE1, stronger effect = lower value 1 | locus YGR078C, strain PAC10, stronger effect = lower value 0.978 | locus YGR135W, strain pre9, stronger effect = lower value 1.03 | locus YGR229C, strain SMI1, stronger effect = lower value 0.987 | locus YGR252W, strain gcn5, stronger effect = lower value 0.983 | [1] 1 | locus YHR079C, strain IRE1 (second series), stronger effect = lower value 1 | locus YHR094C, strain hxt1, stronger effect = lower value 1 | locus YHR129C, strain ARP1, stronger effect = lower value 1 | locus YHR200W, strain rpn10, stronger effect = lower value 1.01 | locus YIL066C, strain RNR3, stronger effect = lower value 0.995 | locus YIL073C, strain SPO22, stronger effect = lower value 1.07 | locus YIL125W, strain kgd1, stronger effect = lower value 0.996 | locus YIR030C, strain dcg1, stronger effect = lower value 1.01 | [2] 0.998 | locus YJL134W, strain LCB3, stronger effect = lower value 1 | locus YJL168C, strain set2, stronger effect = lower value 1 | locus YJL187C, strain SWE1 (second series), stronger effect = lower value 0.991 | locus YJR043C, strain POL32, stronger effect = lower value 0.997 | locus YJR075W, strain HOC1, stronger effect = lower value 0.99 | locus YKL009W, strain mrt4, stronger effect = lower value 0.99 | locus YKL068W, stronger effect = lower value 1 | locus YKL085W, strain MDH1 (second series), stronger effect = lower value 0.994 | locus YKL085W, strain MDH1, stronger effect = lower value 0.994 | locus YKL190W, strain CNB1, stronger effect = lower value 0.986 | locus YKR001C, strain vps1, stronger effect = lower value 0.992 | locus YLR039C, strain RIC1, stronger effect = lower value 1.18 | locus YLR058C, strain SHM2, stronger effect = lower value 0.993 | locus YLR102C, strain apc9, stronger effect = lower value 1.01 | locus YLR262C, strain YPT6, stronger effect = lower value 1.21 | locus YLR268W, strain sec22, stronger effect = lower value 1.01 | locus YLR330W, strain CHS5, stronger effect = lower value 1.01 | locus YLR342W, strain FKS1 (second series), stronger effect = lower value 1.02 | locus YLR371W, strain rom2, stronger effect = lower value 1.01 | locus YLR418C, strain cdc73, stronger effect = lower value 0.95 | locus YML016C, strain PPZ1, stronger effect = lower value 1.01 | locus YML032C, strain rad52, stronger effect = lower value 0.995 | locus YML124C, strain tub3, stronger effect = lower value 1.02 | locus YMR078C, strain ctf18, stronger effect = lower value 1.01 | locus YMR223W, strain ubp8, stronger effect = lower value 1.01 | locus YMR263W, strain SAP30, stronger effect = lower value 0.989 | locus YMR307W, strain GAS1, stronger effect = lower value 0.993 | locus YNL067W, strain RPL9B, stronger effect = lower value 0.986 | locus YNL153C, strain GIM3, stronger effect = lower value 0.979 | locus YNL233W, strain BNI4, stronger effect = lower value 0.979 | locus YNL250W, strain rad50, stronger effect = lower value 1.01 | locus YNL271C, strain bni1, stronger effect = lower value 1.02 | locus YNL298W, strain CLA4, stronger effect = lower value 1.01 | locus YNL307C, strain MCK1, stronger effect = lower value 1.01 | locus YNR052C, strain pop2, stronger effect = lower value 1.01 | locus YOL012C, strain htz1 1.03 | locus YOL147C, strain pex11, stronger effect = lower value 0.998 | locus YOR061W, strain CKA2, stronger effect = lower value 1 | locus YOR069W, strain VPS5, stronger effect = lower value 1.01 | locus YOR136W, strain idh2, stronger effect = lower value 0.999 | locus YOR144C, strain elg1, stronger effect = lower value 1 | locus YOR184W, strain ser1, stronger effect = lower value 0.988 | locus YOR316C, strain cot1, stronger effect = lower value 1.02 | locus YPL055C, strain LGE1, stronger effect = lower value 0.944 | locus YPR119W, strain clb2, stronger effect = lower value 1 | locus YPR141C, strain kar3, stronger effect = lower value 1.02 | locus YPR163C, strain tif3, stronger effect = lower value 1 | locus YPR167C, strain met16, stronger effect = lower value 1.03 | strain wtn01, stronger effect = lower value 1.01

COc1cc2oc3cc(OC)c(OC)c(CC=C(C)C)c3c(=O)c2c(OC)c1CC=C(C)C
inactive: [1] 0.934 | locus YHR079C, strain IRE1, stronger effect = lower value 0.927 | [2] 0.918 | locus YJR066W, strain TOR1, stronger effect = lower value 0.885 | locus YLR113W, strain HOG1, stronger effect = lower value 0.895 | locus YNL183C, strain NPR1, stronger effect = lower value 0.862 | locus YOR231W, strain MKK1, stronger effect = lower value 0.905 | locus YPL256C, strain CLN2, stronger effect = lower value 0.955
